Records with an inconclusive call do not appear. Where a call stands in place of a potency, no number is given. The source made the active and inactive calls. Calls come from the whole dose curve; tested in HEK293 reporter line.
Assay: qHTS for Inhibitors of the Functional Ribonucleoprotein Complex (vRNP) of Lassa (LASV) Arenavirus: Viability assay - alamar blue signal for LASV Primary Screen (AID 1347083); note: nearly all actives have a fitted effect of over 80% in size
Conditions: cell viability, alamar blue fluorescence (LASV minigenome counter-screen); series mostly up to 57.5 µM

Row | Structure (SMILES) | Potency
1 | Oc1cc2c(cc1O)CN(C(=S)NCCc1ccc(Cl)cc1)CCC2 | inactive
2 | CN(C)c1nc(N)c(C(=O)N=C(N)N)nc1Cl | inactive
3 | CCCCCCCCCCCCCCC[C@H](O)[C@H](N)CO | inactive
4 | O=C(O)C1=CCCNC1 | inactive
5 | COC(=O)c1c(C)[nH]c(C)c1C(=O)c1ccccc1Cc1ccccc1 | inactive
6 | CN[C@H](CC(=O)O)C(=O)O | inactive
7 | O=c1ccc2c(OCCCCc3ccccc3)c3ccoc3cc2o1 | inactive
8 | NCCSSCCN | inactive
9 | O=c1onc2n1-c1cc(Br)ccc1OC2 | inactive
10 | Cc1ccc([N+](=O)[O-])cc1S(=O)(=O)N(C)C | inactive
11 | N[C@H](C(=O)O)[C@H](O)C(=O)O | inactive
12 | O=C(O)c1cc(=O)cc(C(=O)O)[nH]1 | inactive
13 | Nc1ccc(-c2ccc3ccccc3n2)cc1 | inactive
14 | O=C(O)c1cc2cc(F)ccc2[nH]1 | inactive
15 | CC[N+](CC)(CC)CC(=O)Nc1c(C)cccc1C | inactive
16 | CCCN(CC1CC1)c1nc(C)nc(Nc2c(Cl)cc(Cl)cc2Cl)c1Cl | inactive
17 | CNCCNS(=O)(=O)c1cccc2cnccc12 | inactive
18 | NC1(C(=O)O)CCCCC1 | inactive
19 | Cc1nc(N=Nc2ccc(S(=O)(=O)O)cc2S(=O)(=O)O)c(COP(=O)(O)O)c(C=O)c1O | inactive
20 | C/C(=C\c1ccc(C(=O)O)cc1)c1ccc2c(c1)C(C)(C)CCC2(C)C | inactive

Row | Structure (SMILES) | Potency
21 | COc1ccc2c(c1)c(CC(=O)O)c(C)n2Cc1ccc(Cl)cc1 | inactive
22 | CSC(=N)N | inactive
23 | C#CCn1c(=O)c2c(ncn2C)n(C)c1=O | inactive
24 | COc1cc2c(CCNC(C)=O)c[nH]c2cc1O | inactive
25 | CCN(CC)CCOC(=O)c1cc(Cl)c(N)cc1OC | inactive
26 | COc1ccccc1N1CCN(CCCCN2C(=O)c3ccccc3C2=O)CC1 | inactive
27 | O=C(O)/C(=C/c1c(C(=O)O)[nH]c2cc(Cl)cc(Cl)c12)c1ccccc1 | inactive
28 | Cn1c(=O)c2[nH]c(-c3ccc(S(=O)(=O)O)cc3)nc2n(C)c1=O | inactive
29 | NCCNS(=O)(=O)c1cccc2c(Cl)cccc12 | inactive
30 | COc1cc(/C=C(\C#N)C(=O)c2ccc(O)c(O)c2)cc(I)c1O | inactive
31 | COc1ccc(C(=O)NCc2cccnc2)cc1C(=O)NCc1cccnc1 | inactive
32 | NC1(C(=O)O)CC1 | inactive
33 | Cn1c(=O)c2[nH]c(C3CCCC3)nc2n(C)c1=O | inactive
34 | NC(=O)C(=O)O | inactive
35 | Cn1c(=O)[nH]c2ncn(C)c2c1=O | inactive
36 | N#C/C(=C\c1ccc(O)c(O)c1)C(=O)c1ccc(O)c(O)c1 | inactive
37 | CN1CCN(c2nc3cc(C(F)(F)F)ccc3n3cccc23)CC1 | inactive
38 | NCCCCN | inactive
39 | CC1(C)CCC=[N+]1[O-] | inactive
40 | C[C@H](O)C(=O)C1=Nc2c(nc(N)[nH]c2=O)NC1 | inactive

From PubChem BioAssay (NCATS)
